# Results taken from ChEMBL document CHEMBL3988442, “University of Dundee, Small-Polar-MMV Screening Library” (2021).
# The campaign covered roughly 48,000 compounds. About 13,000 (27%) showed an effect of 50% or more. This is one part of the list.
# Tested on: Wolbachia pipientis
# Assay: Anti-Wolbachia Cell-Based Screen
# Type: functional
# Parameters: scale not given: in the data most compounds retested in dose-response had high values
# Settings: 5 µM
row,SMILES,Percent Effect [%]
1,Cc1cc(C)c(C(=O)N2CCOC(c3cccs3)C2)c(=O)[nH]1 (stereo not given),-5.418
2,CN(C)C1CCN(C(=O)c2ccc(Cn3ccccc3=O)o2)CC1,-4.856
3,CC[C@H]1N(CC2CCOCC2)CCC[C@]12CCC(=O)N2.O=C(O)C(F)(F)F,-18.34
4,COc1ccccc1C1(CNc2ccnc(C(=O)N(C)C)c2)CC1,15.85
5,CN(C)CCN1C[C@@H]2CN(C(=O)C3CCOC3)C[C@@H]2C1=O.O=C(O)C(F)(F)F (stereo not given in full),-5.233
6,COc1ccc(CN2CC(O)CN(C(=O)OCC(C)C)CC2=O)cc1 (stereo not given),126.2
7,COc1ccc(Br)c(C(=O)N2CCC(c3n[nH]c(C4CC4)n3)CC2)c1,9.985
8,COc1c(CNCC(O)c2ccc(C)cc2)c(C(C)C)nn1C (stereo not given),85.73
9,O=C(N1CCCC1)N1CCC(Nc2ccncn2)CC1,4.287
10,O=C(NCc1nc(C2CC2)no1)N1CCOC(c2ccccc2)C1 (stereo not given),-16.91
11,CC(=O)N1CCc2c(nc(-c3ccncc3)nc2N(C)CC(O)CO)C1 (stereo not given),4.037
12,CN(Cc1n[nH]c2c1CCC2)C(=O)c1cc(-c2cccn2C)n[nH]1,101.4
13,Cc1cccnc1CN1CCN(C(=O)c2ccn(C(C)(C)C)c2)CC1,140.1
14,CCn1ccnc1CN(C)C(C(=O)O)c1ccc(C(C)(C)C#N)cc1 (stereo not given),-18.43
15,Cc1cc(C)n(CCC(=O)N2CCCCC2c2nccs2)n1 (stereo not given),97.13
16,Cn1cc(C(O)CNC(=O)c2ccc(F)cc2Cl)cn1 (stereo not given),121.3
17,Cc1nc2c(c(=O)n1C)CCN(C(=O)Cn1cccc1)CC2,14.88
18,O=C(COc1ccccc1)N(Cc1ccncc1)C1CC1,-3.212
19,COc1c(CNCc2cccnc2N2CCN(C)CC2)c(C)nn1C,102
20,CC(=O)N[C@@H]1CN(c2nc(CO)cs2)C[C@H]1c1ccc(C)o1,5.445
21,CN(C(=O)C1CCOCC1)[C@@H]1CCC[C@@H](N2CCCC2)[C@@H]1O,75.81
22,CCN1CC2(CCNCC2)COc2ccccc2S1(=O)=O.O=C(O)C(F)(F)F,12.77
23,COc1ccsc1C(=O)NCCNc1ccccc1,-8.97
24,CN(C)Cc1ccnc(C2CCCN2Cc2cc[nH]n2)n1 (stereo not given),-4.978
25,O=C(Nc1cccc(OCc2ccc(F)cc2)c1)C1COCCO1 (stereo not given),-6.014
26,CCC1=NN2C(=N)/C(=C\c3cccn3-c3cccc(Cl)c3)C(=O)N=C2S1,116.1
27,O=C(NCCc1csc(N2CCCC2)n1)N(C1CCCC1)C1CC1,-4.119

row,SMILES,Percent Effect [%]
1,COc1cc(C(C)NCc2scnc2C)ccc1SC(F)F (stereo not given),-45.23
2,CN(C)C(=O)N[C@@H]1CN(S(C)(=O)=O)[C@@H]2CCCO[C@@H]21,-12.16
3,Cc1ccccc1C(C(=O)NCCN1CCC(CO)CC1)N(C)C (stereo not given),-0.033
4,NCC1(CN2CCOCC2)CCCCC1,7.377
5,COc1ccc(CN2C[C@@H]3CN(C(=O)c4ccsc4)C[C@@H]3C2=O)cc1,-7.26
6,CCCN1Cc2ccccc2CC1C(=O)NC (stereo not given),-1.794
7,CNC(=O)Cc1noc(-c2cc3c(s2)CCC(C)C3)n1 (stereo not given),-12.44
8,Cc1occc1C(=O)N1C[C@@H]2OCCN(c3ncccn3)[C@@H]2C1.O=C(O)C(F)(F)F,117.5
9,C[C@@H]1CN(C(=O)C2(Cn3cccn3)CC2)C[C@@]1(O)C1CCC1,109.7
10,CC(C)(N)C(=O)N1CCC(c2nccnc2Oc2ccccc2F)CC1,77.45
11,Cc1cc(C)c2cc(CNC3CCCCC3)c3nn(C)c(=O)n3c2c1,108.3
12,CCCn1ncnc1C(C)NC(=O)CC1CCN(C(C)C)CC1 (stereo not given),-1.645
13,COCC(=O)N1CCn2c(CN3CCN(C)CC3)cnc2C1.O=C(O)C(F)(F)F.O=C(O)C(F)(F)F,-7.166
14,O=C(NC1CC1)C1CNCCN1C(=O)CCc1ccc2c(c1)OCO2 (stereo not given),13.7
15,O=C(NCc1cccc(N2CC=CC2)c1)NC1CC1,1.832
16,CCCn1ncc(C(=O)N2CCN(C3CCSCC3)CC2)c1C,7.373
17,Cc1nsc(NC(=O)N2CCN(Cc3ccc(F)cc3)C(=O)C2)n1,3.543
18,Cc1ncnc2c1CCN(C(=O)N(C)C)CC2,95.78
19,CN(C)C(=O)Cc1nc(CN2CCCC2Cn2cncn2)cs1 (stereo not given),-5.183
20,CN(C)C(=O)CN1C[C@@H]2CC[C@H](C1)N(Cc1ccccc1C#N)C2,-40.35
21,C[C@@H]1C[C@H]2CN(C(=O)c3cccc4c3OCCO4)C[C@H]2O1,-11.28
22,CN(Cc1ccno1)C(=O)c1cccc(CC2CCNCC2)c1,-13.23
23,CC(C)[C@@H]1CN(Cc2ccsc2)C[C@H]1NS(=O)(=O)N(C)C,12.46
24,CS(=O)(=O)c1ccccc1NC(=O)N[C@@H]1c2ccccc2C[C@@H]1O,6.839
25,O=S(=O)(C1CC1)N1CCCC2(COCCN(c3nncs3)C2)C1 (stereo not given),1.243
26,Cc1nc(C)n(CC2CCCCN2CCCS(=O)(=O)N(C)C)n1 (stereo not given),-10.86
27,CCOc1ncccc1CNC(=O)Nc1ccc(CC)cc1,115

row,SMILES,Percent Effect [%]
1,Cc1nc(-c2ccccc2)n(CC(=O)N(C(C)C)C(C)C)n1,7.414
2,CC(CNC(=O)N1CCN(CC(F)F)CC1)Cc1cccs1 (stereo not given),5.816
3,NC(=O)Nc1cccc(F)c1C(=O)NC1CCCC1,2.904
4,CC(C)COC(C)C(=O)NCc1ccccc1Cn1ccnc1 (stereo not given),-1.115
5,c1ccc2[nH]c(C3CCN(Cc4nnc(C5CC5)o4)CC3)cc2c1,10.45
6,COc1cccc(CC(=O)N2CC[C@@H]3CN(C)S(=O)(=O)[C@@H]3CC2)c1,102.6
7,O=C(NC1CCCC1)O[C@H]1COCCN(c2nc3ccccc3s2)C1,3.317
8,O=C(O)C(F)(F)F.c1cnn(Cc2cn3c(n2)CN(Cc2nccs2)CC3)c1,25.66
9,CC1CCN(S(=O)(=O)N2Cc3ccccc3C[C@H]2C(N)=O)CC1,91.1
10,CCOc1ccccc1N1CCN(CC2(O)CCCNC2)CC1 (stereo not given),-13.46
11,CN(Cc1nnc2n1CCC2)S(=O)(=O)c1cc(Br)ccc1Br,5.695
12,Cc1nc(CC(=O)N2CCOC(c3nc(C(C)(C)C)n[nH]3)C2)cs1 (stereo not given),-6.24
13,CCc1nnc2n1CCN(CC(=O)Nc1sccc1C#N)C2,8.043
14,CN(C)CCOc1cc(NC(=O)COCC(F)(F)F)ccn1,0.1628
15,CCc1ccsc1C(=O)NC(C#N)CC(C)C (stereo not given),102.3
16,COc1cccc([C@H]2CN(C(C)=O)[C@@H]3CCN(Cc4ccsc4)C[C@H]23)c1.Cl,57.96
17,CCN(CC)C(=O)Cn1c(C)cc2nc(SC)n(CC(C)C)c(=O)c21,2.572
18,COc1ccc(CC(=O)N2CC(=O)NCC(C)(C)C2)cc1,81.26
19,CC(C1CC1)N(C)C(=O)c1cnc(-c2ccc3c(c2)OCO3)s1 (stereo not given),-9.871
20,COCC(=O)N1CCCC(c2cc(C(F)F)n3ncnc3n2)C1.Cl (stereo not given),109.8
21,CN(C)C(C(=O)Nc1nccs1)c1c(F)cccc1Cl (stereo not given),-1.745
22,Cc1nc(C)n(CC2CN(S(C)(=O)=O)Cc3nccn3C2)n1 (stereo not given),2.83
23,Cc1oc(C(C)C)cc1C(=O)N1CCN(c2cnn(C)c(=O)c2)CC1,-13.93
24,Cc1cc(CC(=O)NC(C)c2ccc(OCC3CC3)c(F)c2)n[nH]1 (stereo not given),-4.858
25,CC(C)[C@@H]1CN(C(=O)c2ccsc2)C[C@H]1C(=O)O,124.9
26,NC(=O)C1CCN(C(=O)NCc2ccc3c(c2)OCCO3)CC1,2.129
27,Fc1cnc(N2CCCn3cnc(COc4cccnc4)c3C2)nc1.O=C(O)C(F)(F)F,88.73

row,SMILES,Percent Effect [%]
1,Cc1nccc(-c2cccc(NCC(=O)N3CCCCCCC3)c2)n1,4.13
2,O=C(NCC1(c2ccc(F)cc2)CCC1)N1CCC2(CCOCC2)C1,-1.308
3,CCOc1ccc(S(=O)(=O)Nc2cnc(OC)nc2OC)cc1,-50.06
4,CCC(C)NC(=O)c1cc(S(=O)(=O)N(C)C)c(C)s1 (stereo not given),107
5,Cc1ccc(NC(=O)NC(C)Cn2cccn2)cc1 (stereo not given),-6.589
6,CCNC(=O)Cc1ccc(NC(=O)NC(CC)CC)cc1,3.76
7,O=C(c1ccccn1)N1CCCN(Cc2nnc(C3CC3)o2)CC1,-3.394
8,CC(C(=O)N(C)C1CCCCC1)S(=O)(=O)Cc1csc(-c2cccs2)n1 (stereo not given),-23.89
9,COCC(=O)N1CCN(C(=O)C2CCCCC2)[C@@H](C(=O)OC)C1,-2.41
10,Cc1ccc(C(=O)N2CCc3ncc(Cn4cccn4)n3CC2)cn1,106.9
11,O=C(c1ccc(C2CCCO2)s1)N1CCN(c2ccccc2F)CC1 (stereo not given),2.107
12,CCN(Cc1csc(CS(C)(=O)=O)n1)c1cccc(F)c1,0.8671
13,Cc1nc(O)cc(CN2CCC=C(CN(C)C(=O)c3ccco3)C2)n1,2.928
14,COc1ccccc1OCC(=O)NS(=O)(=O)c1cc(F)ccc1F,-8.021
15,CC(C)CN1C[C@H]2C[C@H](C(=O)NC3CCC3)[C@@H](C1)O2.O=C(O)C(F)(F)F,89.64
16,O=C(NCCOc1ccc2c(c1)CCC2)N1CCS(=O)(=O)CC1,35.32
17,NC(=O)c1ccc(N2CCN(Cc3cccc4nsnc34)CC2)nc1,-18.45
18,COc1ccccc1N1CCN(C(=O)CCn2ccc(C)n2)CC1(C)C,-8.619
19,NC(c1ccc(F)cc1)c1cccs1 (stereo not given),14.08
20,COCc1cccc(NC(C)C(=O)N(C)Cc2ccccc2)c1 (stereo not given),-9.622
21,Cc1cc(C)n(CC(=O)N2Cc3cnc(C(C)(C)C)nc3C2)n1,-6.513
22,O=C(O)C(F)(F)F.c1cnc(N2CCO[C@H]3CN(CC4CCC4)C[C@H]32)cn1,107.5
23,CC(=O)c1cc(CN2C[C@@H](CN3CCC(O)CC3)[C@@H](CO)C2)n(C)c1,12.27
24,O=c1[nH]nc(CNc2cncc(Br)c2)[nH]1,-1.101
